# The entries come from a sample that favours the strongest signals as a whole.
# B1: PEB3 Cj0289c (Campylobacter jejuni), Q9PIK7 (protein)
# chain: MDVNLYGPGGPHTALKDIANKYSEKTGVKVNVNFGPQATWFEKAKKDADILFGASDQSALAIASDFGKDFNVSKIKPLYFREAIILTQKGNPLKIKGLKDLANKKVRIVVPEGAGKSNTSGTGVWEDMIGRTQDIKTIQNFRNNIVAFVPNSGSARKLFAQDQADAWITWIDWSKSNPDIGTAVAIEKDLVVYRTFNVIAKEGASKETQDFIAYLSSKEAKEIFKKYGWRE
# What was measured:
# Assay in all cases: glycan array binding signal (z-score within array); higher = stronger binding
# Settings in all cases: glycan notation: IUPAC condensed, linker removed
# [1] = biological target: Fuc(a1-2)Gal(b1-3)GalNAc(b1-3)Gal
# Method in brief: (§1)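 Glycan array data were curated from 3228 arrays in the Consortium for Functional Glycomics database and kept only where the protein sequence was available. Glycan names were converted to IUPAC-condensed notation, and columns mapping to the same glycan were averaged. The binding signal is a within-array Z-score, averaged across arrays of the same protein sequence at different concentrations or buffers and across linkers. Negative Z-scores can be read as non-binding.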
# [2] = biological target: Fuc(a1-2)Gal(b1-4)GlcNAc(b1-3)Gal(b1-4)GlcNAc(b1-3)Gal(b1-4)GlcNAc
# Method in brief: as §1
# [3] = biological target: Fuc(a1-2)[GalNAc(a1-3)]Gal(b1-4)[Fuc(a1-3)]GlcNAc
# Method in brief: as §1
# [4] = biological target: Fuc(a1-3)[Gal(b1-4)]GlcNAc(b1-4)Gal(b1-4)[Fuc(a1-3)]GlcNAc(b1-4)Gal(b1-4)[Fuc(a1-3)]GlcNAc
# Method in brief: as §1
# [5] = biological target: Fuc(a1-3)[Gal3S(b1-4)]GlcNAc6S
# Method in brief: as §1
# [6] = biological target: Fuc(a1-4)GlcNAc
# Method in brief: as §1
# [7] = biological target: Gal(a1-6)Glc
# Method in brief: as §1
# [8] = biological target: Gal(b1-3)[Neu5Ac(a2-6)]GalNAc
# Method in brief: as §1
# [9] = biological target: Gal(b1-4)GalNAc(b1-3)[Fuc(a1-2)]Gal(b1-4)GlcNAc
# Method in brief: as §1
# [10] = biological target: Gal3S(b1-4)Glc6S
# Method in brief: as §1
# [11] = biological target: Gal3S6S(b1-4)GlcNAc6S
# Method in brief: as §1
# [12] = biological target: Gal4S(b1-4)GlcNAc
# Method in brief: as §1
# [13] = biological target: Gal6S(b1-4)Glc6S
# Method in brief: as §1
# [14] = biological target: Man(a1-2)Man(a1-2)Man(a1-3)[Man(a1-2)Man(a1-3)[Man(a1-2)Man(a1-6)]Man(a1-6)]Man(b1-4)GlcNAc(b1-4)GlcNAc
# Method in brief: as §1
# [15] = biological target: Man(a1-2)Man(a1-2)Man(a1-6)[Man(a1-3)]Man
# Method in brief: as §1
# [16] = biological target: Man(a1-2)Man(a1-3)[Man(a1-6)]Man(a1-6)[Man(a1-2)Man(a1-3)]Man(b1-4)GlcNAc(b1-4)GlcNAc
# Method in brief: as §1
# [17] = biological target: Neu5Ac(a2-3)[GalNAc(b1-4)]Gal(b1-4)GlcNAc
# Method in brief: as §1
# [18] = biological target: Neu5Ac(a2-8)Neu5Ac(a2-3)[GalNAc(b1-4)]Gal(b1-4)Glc
# Method in brief: as §1
# [19] = biological target: Neu5Ac(a2-8)Neu5Ac(a2-8)Neu5Ac(a2-3)Gal(b1-4)Glc
# Method in brief: as §1
# [20] = biological target: Neu5Gc(a2-3)Gal(b1-4)GlcNAc
# Method in brief: as §1
binder,measurement,setting,value
B1,glycan array binding signal (z-score),[1],1.6
same,glycan array binding signal (z-score),[2],-0.33
same,glycan array binding signal (z-score),[3],-0.226
same,glycan array binding signal (z-score),[4],-0.441
same,glycan array binding signal (z-score),[5],0.228
same,glycan array binding signal (z-score),[6],-0.029
same,glycan array binding signal (z-score),[7],1.25
same,glycan array binding signal (z-score),[8],-0.409
same,glycan array binding signal (z-score),[9],-0.381
same,glycan array binding signal (z-score),[10],1.38
same,glycan array binding signal (z-score),[11],2.8
same,glycan array binding signal (z-score),[12],0.039
same,glycan array binding signal (z-score),[13],1.36
same,glycan array binding signal (z-score),[14],-0.256
same,glycan array binding signal (z-score),[15],-0.192
same,glycan array binding signal (z-score),[16],-0.25
same,glycan array binding signal (z-score),[17],-0.332
same,glycan array binding signal (z-score),[18],-0.28
same,glycan array binding signal (z-score),[19],-0.456
same,glycan array binding signal (z-score),[20],-0.272
